NALP3 yeast inh: blocks the NALP3 inflammasome reconstituted in yeast | inhibition, % at 10 µM | 0.39% of 330,000 active | AID 2825 | Yeast reconstituted NLRP3/ASC/caspase-1, beta-gal luminescence, 24 h;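 active means inhibition of 50% or more; inactive means inhibition below 50%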
tim23-1 inh: growth inhibitors of tim23-1 mutant yeast; S. cerevisiae tim23-1 growth, BacTiter-Glo luminescence, 24 h; inhibition, % at 20 µM; 1.3% of 330,000 active; AID 463212;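 active means growth inhibition of the mutant yeast at or above 50%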;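 further: temperature-sensitive mutant grown at 25 °C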
Yeast superoxide: yeast age-related superoxide inhibition as caloric restriction mimetic; S. cerevisiae aged cells, superoxide DHE fluorescence; active compounds read low; superoxide response (% of plate mean), % at 10 µM; 0.18% of 330,000 active;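 active means superoxide response under a set limit, about three screen SD below normal, cut at about 65% in these data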;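 further: yeast aged for seven days with compound at 30 °C before DHE staining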
tim10-1 inh: inhibits growth of tim10-1 mutant yeast. inhibition, % at 20 µM. S. cerevisiae tim10-1 ts strain growth, BacTiter-Glo, 24 h. 2.2% of 330,000 active;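 active means inhibition of at least 40%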;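 further: mutant grown at 25 °C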
TIM10 inh: TIM10 yeast growth inhibition. S. cerevisiae TIM10 strain growth, BacTiter-Glo luminescence, 24 h. inhibition, % at 10 µM. 1.4% of 330,000 active. AID 463195;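 active means inhibition of 40% or more at the single tested concentration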;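 further: wild-type TIM10 isogenic control strain grown at permissive 25 °C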
tim10-1 confirm: tim10-1 yeast growth inhibition, confirmed. shares compounds with tim10-1 inh. 56% of 7,400 active. S. cerevisiae tim10-1 ts strain growth, BacTiter-Glo, 24 h. inhibition, % at 20 µM;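 active means inhibition of yeast growth at or above a set limit in either of two repeat tests at 20 µM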;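 further: tim10-1 mutant grown at permissive 25 °C to find synthetic lethal compounds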
Hits are given with their value; . = inactive; / = not tested or not shown. In the library only some 3.8% were active in any assay of this set; here they are far more common.

SMILES | NALP3 yeast inh | tim23-1 inh | Yeast superoxide | tim10-1 inh | TIM10 inh | tim10-1 confirm
COc1ccc(-c2cc(C3CCN(C(=O)OC(C)(C)C)CC3)[nH]n2)cc1 | . | . | . | 44.5 | . | 38.9
Cc1onc(-c2ccccc2)c1C(=O)NC(=S)Nc1sc2c(c1C#N)CCC(C)C2 (stereo unspecified) | . | . | . | . | . | /
COc1ccc(N2CCN(c3oc(COc4ccccc4)nc3C#N)CC2)cc1 | . | . | . | . | . | /
O=C(NC(=S)Nc1ccccc1Br)C1CCCC1 | . | . | . | . | . | /
C=CCc1ccc(O)c(-c2ccc(O)c(CC=C)c2)c1 | . | . | . | 45.4 | . | 48.1
CCC(=O)c1ccc(OCC(=O)OCC(=O)NCC2CCCO2)cc1 (stereo unspecified) | . | . | . | . | . | /
Cc1cc(C(F)F)n2nc(C(=O)Nc3sc4c(c3C#N)CCC4)nc2n1 | . | . | . | 42 | . | 35
CC1(C)C2CCC(C2)C1C/C=N/NC(N)=S (stereo unspecified) | . | . | . | 45.6 | . | .
COc1ccc(OC)c(-c2cc(C(=O)Nc3c(C)nn(Cc4ccc(Cl)cc4)c3C)no2)c1 | . | . | . | 43 | . | 32
O=C1c2ccccc2NC(c2ccco2)N1O (stereo unspecified) | . | . | . | . | . | /
COC(=O)COc1ccc(-c2nccc(-c3ccccn3)n2)cc1 | . | . | . | 43 | . | 31
O=C(CSCC(=O)N1CCCCC1)Nc1nc(-c2ccc(Cl)s2)cs1 | . | . | . | 41 | . | 36
Cn1c(Sc2ccc(Br)cc2)c(C=O)c2ccccc21 | . | . | . | . | . | /
COc1cc(/C=C/c2cccc[n+]2C)ccc1OCC(=O)Nc1ccccc1C | . | . | . | . | . | /
CCCCCCSc1cc(-c2nc3cc(C)ccn3c2NC2CCCCC2)ccc1OC | . | . | . | . | . | /
O=C(N/N=C/c1ccc([N+](=O)[O-])o1)c1cc(-c2cccc(Br)c2)nc2ccccc12 | . | . | . | 44.5 | . | .
COCOc1ccc(/C=C/C(=O)c2c(O)cc(OCOC)cc2OCOC)cc1 | . | . | . | . | . | /
CC1CCCC(NC(=O)COC(=O)c2ccccc2[N+](=O)[O-])C1C (stereo unspecified) | . | . | . | . | . | /
CC1Cc2ccccc2N1C(=O)CN1C(=O)NC(C)(CCc2ccccc2)C1=O (stereo unspecified) | . | . | . | . | . | /
CC(=O)c1cc(N2CCC(C(=O)O)CC2)ccc1[N+](=O)[O-] | . | . | . | . | . | /
COc1ccccc1OCCNC(=O)Nc1ccc(Br)cc1 | . | . | . | 40 | . | 31
FC(F)(F)c1ccc(N2CCOCC2)c(Nc2nc3ccccc3n3cnnc23)c1 | . | . | . | 54 | . | 59
CCOc1cc(C2C(C#N)=C(N)OC(C)=C2C(C)=O)cc(Br)c1O (stereo unspecified) | . | . | . | . | . | /
CCOC(=O)C1NN=C(C(=O)c2ccccc2)C1c1ccc(Cl)cc1 (stereo unspecified) | . | . | . | 43 | . | .
Cc1csc(NC(=O)CSc2nnc(NC(=O)COc3ccccc3)s2)n1 | . | . | . | . | . | /
SMILES | NALP3 yeast inh | tim23-1 inh | Yeast superoxide | tim10-1 inh | TIM10 inh | tim10-1 confirm
S=c1[nH]nc(-c2ccccn2)n1/N=C/c1cccc2ccccc12 | . | . | . | 41 | . | .
COc1ccccc1C(c1c(N)n(C)c(=O)n(C)c1=O)C(C)[N+](=O)[O-] (stereo unspecified) | . | . | . | . | . | /
Clc1ccc(/C=N/Nc2nnc(Cl)c3ccccc23)cc1 | . | . | . | . | . | /
Cc1cc(C(=O)COC(=O)CC2Sc3ccccc3NC2=O)c(C)n1-c1ccc(Br)cc1 (stereo unspecified) | . | . | . | . | . | /
Cc1nc(NS(=O)(=O)c2cccs2)c2c3c(sc2n1)CCC3 | . | . | . | 44 | . | 29
O=C1CC(Sc2nnnn2-c2ccccc2)C(=O)N1c1cccc(Cl)c1 (stereo unspecified) | . | . | . | 49.1 | . | 46.6
N/C(=N\OC(=O)CCC1CCCCC1)c1cccnc1 | . | . | . | 46.2 | . | 37.8
CCOC(=O)c1c(-c2ccc(C)o2)csc1NC(=O)COC(=O)c1cccs1 | . | . | . | 41.8 | . | .
CCOP(=O)(OCC)/C(=N/OC(=O)c1cccc([N+](=O)[O-])c1)C(N)=O | . | . | . | . | . | /
c1ccc(-c2cc(-c3nc4ccccc4[nH]3)c3ccccc3n2)cc1 | . | . | . | 51 | . | 38
CC(C)c1ccc(NC(=O)Nc2cc3sccc3n2C)cc1 | . | . | . | 42 | . | .
O=C(COc1cccc2ccccc12)N/N=C/c1ccncc1 | . | . | . | . | . | /
O=Cc1c(OCc2ccccc2)ccc2ccccc12 | . | . | . | . | . | /
N#Cc1nc(COc2ccc(Cl)cc2Cl)oc1N1CCOCC1 | . | . | . | 41 | . | .
Cc1ccc(-n2c(C)cc(C(=S)N3CCOCC3)c2C)cc1C | . | . | . | . | . | /
CCCn1c(N)c(C(=O)CSc2ncnc3sccc23)c(=O)n(C)c1=O | . | . | / | . | . | /
C/C(=N\NS(=O)(=O)c1ccc(C(C)(C)C)cc1)c1ccccc1 | . | . | . | 42 | . | 43
CCN(CC)C(=O)CSc1nc(C)cc(C)n1 | . | . | . | . | . | /
CCc1cc2c(=O)nc3n(c2s1)Cc1ccccc1/C3=C(/O)c1ccc(F)cc1 | . | . | . | 44.0 | . | 35.0
O=C(Oc1ccc2ccc(O)cc2c1)C1CCCCC1 | . | . | . | . | . | /
COc1ccc(NC(=O)CN(C)C(=O)Cc2n[nH]c(=O)c3ccccc23)cc1 | . | . | . | . | . | /
CCn1c(SCC(=O)NNC(=S)Nc2ccc(C)cc2)nnc1-c1ccc(Cl)cc1 | . | . | . | . | . | /
COc1ccccc1C(=O)NCCC(=O)NCc1cccnc1 | . | . | . | . | . | /
Cc1ccc(S(=O)(=O)N2CCN(c3ccccc3)CC2)cc1C(N)=O | . | . | . | . | . | /
O=C(CSc1nnc(-c2cccs2)o1)c1cccs1 | . | . | . | . | . | /
CCCCNC(=O)CNC(=S)N(Cc1ccccc1)Cc1cccs1 | . | . | . | 47 | . | .
CCOC(=O)c1cnc2c(OC)cccc2c1Oc1ccccc1 | . | . | . | . | . | /
O=C(COc1ccc(Cl)cc1)OCC(=O)N1CCCc2ccccc21 | . | . | . | . | . | /
CC(=O)N(C(C)=O)c1c(C#N)c(C)n(-c2ccccc2)c1C(=O)c1ccccc1 | . | . | . | 41 | . | .
COc1cccc(/C=N/n2c(C3CCCCC3)n[nH]c2=S)c1O | . | . | . | 48 | . | 33

Assay outcomes deposited in PubChem BioAssay by several laboratories.
